Data reported in PubChem BioAssay AID1159580 (chemical genetic matrix, 2015).
Among all 5,500 compounds or so, about 2,000 (36%) were called active. Another 18% or so got no clear call; they are omitted. Cut-off read from the data, not from the text of the source: active = normalized growth mostly below about 0.91 (no sharp cut-off); inconclusive = no clear call, values can overlap the other calls; inactive = mostly above about 0.92. The list shows a part of the results.

Assay: chemical genetic growth profiling, strain panel (AID 1159580);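 note: tested at 20 µM; growth read once vehicle control cultures reached saturation at 30 °C; 1 = growth at the plate median or of vehicle wells; lower values mean less growth of the strain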
Conditions: S. cerevisiae deletion strains, growth OD
[1] = locus YHR030C, strain SLT2, active compounds read low
[2] = locus YHR079C, strain IRE1, active compounds read low
[3] = locus YJL095W, strain BCK1, active compounds read low
[4] = locus YJR066W, strain TOR1, active compounds read low
[5] = locus YLR113W, strain HOG1, active compounds read low
[6] = locus YNL183C, strain NPR1, active compounds read low
[7] = locus YOR231W, strain MKK1, active compounds read low
[8] = locus YPL256C, strain CLN2, active compounds read low

Measured: normalized growth

CC(=O)OCC(=O)[C@@]1(O)CCC2C3CCC4=CC(=O)C=C[C@]4(C)[C@@]3(F)[C@@H](O)C[C@@]21C (some centres undefined)
inactive: [1] 1.07 | [2] 1.07 | [3] 1.01 | [4] 1 | [5] 0.999 | [6] 0.993 | [7] 1.05 | [8] 1.06

CC(/C=C/c1ccccc1)=N/OC(=O)c1ccccc1Cl
active: [5] 0.734 | [8] 0.806
inactive: locus YAR019C, strain CDC15, active compounds read low 0.967 | locus YBL105C, strain PKC1, active compounds read low 0.97 | locus YBR135W, strain CKS1, active compounds read low 0.974 | locus YBR136W, strain MEC1, active compounds read low 0.969 | locus YBR160W, strain CDC28, active compounds read low 0.97 | locus YDL017W, strain CDC7, active compounds read low 0.976 | locus YDL028C, strain MPS1, active compounds read low 0.981 | locus YDL101C, strain DUN1, active compounds read low 0.976 | locus YDL108W, strain KIN28, active compounds read low 0.982 | locus YDL132W, strain cdc53, active compounds read low 0.978 | locus YDL214C, strain PRR2, active compounds read low 0.902 | locus YDR052C, strain DBF4, active compounds read low 0.981 | locus YDR054C, strain cdc34, active compounds read low 0.96 | locus YDR226W, strain ADK1, active compounds read low 0.979 | locus YDR477W, strain SNF1, active compounds read low 0.911 | locus YER123W, strain YCK3, active compounds read low 0.876 | locus YER133W, strain GLC7, active compounds read low 0.917 | locus YFL009W, strain cdc4, active compounds read low 0.974 | locus YFL029C, strain CAK1, active compounds read low 0.969 | locus YFR003C, strain YPI1, active compounds read low 0.97 | locus YFR019W, strain FAB1, active compounds read low 0.936 | locus YFR028C, strain CDC14, active compounds read low 0.969 | locus YGR040W, strain KSS1, active compounds read low 0.887 | locus YGR052W, strain FMP48, active compounds read low 0.949 | locus YGR092W, strain DBF2, active compounds read low 0.874 | [1] 0.899 | [2] 0.888 | locus YHR082C, strain KSP1, active compounds read low 0.96 | locus YHR205W, strain SCH9, active compounds read low 0.864 | locus YIL147C, strain SLN1, active compounds read low 0.974 | [3] 0.903 | locus YJL128C, strain PBS2, active compounds read low 0.955 | locus YJL157C, strain FAR1, active compounds read low 0.879 | locus YJR016C, strain ILV3, active compounds read low 0.978 | locus YJR066W, strain TOR1 (second series), active compounds read low 0.795 | [4] 0.963 | locus YKL048C, strain ELM1, active compounds read low 0.936 | locus YKL067W, strain YNK1, active compounds read low 0.907 | locus YKL101W, strain HSL1, active compounds read low 0.902 | locus YKL193C, strain SDS22, active compounds read low 0.974 | locus YKL203C, strain TOR2, active compounds read low 0.954 | locus YLR133W, strain CKI1, active compounds read low 0.896 | locus YLR403W, strain SFP1, active compounds read low 0.86 | locus YML070W, strain DAK1, active compounds read low 0.849 | locus YMR001C, strain CDC5, active compounds read low 0.97 | locus YMR205C, strain PFK2 (second series), active compounds read low 0.917 | locus YMR277W, strain FCP1, active compounds read low 0.966 | locus YNL006W, strain LST8, active compounds read low 0.984 | locus YNL020C, strain ARK1, active compounds read low 0.905 | locus YNL161W, strain CBK1, active compounds read low 0.968 | [6] 0.903 | locus YNL207W, strain RIO2, active compounds read low 0.965 | locus YNL222W, strain SSU72, active compounds read low 0.984 | locus YNL307C, strain MCK1 (second series), active compounds read low 0.899 | locus YOL078W, strain AVO1, active compounds read low 0.975 | locus YOL136C, strain PFK27, active compounds read low 0.849 | locus YOR061W, strain CKA2, active compounds read low 0.9 | locus YOR119C, strain RIO1, active compounds read low 0.961 | [7] 0.84 | locus YOR329C, strain SCD5, active compounds read low 0.974 | locus YPL031C, strain PHO85, active compounds read low 0.909 | locus YPL153C, strain RAD53, active compounds read low 0.896 | locus YPL204W, strain HRR25, active compounds read low 0.897 | locus YPL209C, strain IPL1, active compounds read low 0.966 | locus YPR025C, strain CCL1, active compounds read low 0.977 | locus YPR106W, strain ISR1, active compounds read low 0.964 | locus YPR111W, strain DBF20, active compounds read low 0.961 | strain NNK1, active compounds read low 0.963 | strain TSCII, active compounds read low 0.961
